From PubChem BioAssay (NCATS)
Values without a mark were called inactive. Results filed as inconclusive are left out. The source made the active and inactive calls. Unless noted, the call rests on the fitted dose curve; in most records, active means well fitted curve in the direction sought with a large enough effect; inconclusive means small, poorly fitted or top-dose-only effect, or another doubt; inactive means no such curve, though single readings can be large; an effect the other way counts as inactive or inconclusive.

Columns and labels:
[1] = molecular target: Lysosomal acid glucosylceramidase (Homo sapiens) (UniProt P04062); test: Glucocerebrosidase-p2 (AID 348; in the data active means potency below about 10 µM; further: potency means the concentration at half of the fitted maximal effect); conditions: purified GBA, blue fluorogenic substrate, 40 min
Method in brief: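 Normal human glucocerebrosidase (0.2 nM) with blue fluorogenic substrate (80 uM final) in citrate/phosphate pH 5.9 with 10mM sodium taurocholate, 0.01% tween-20; 40 min RT, NaOH/glycine stop; fluorescence Ex 365/Em 440; AC50 from a titration from 0.6 nM upwards.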

[2] = AP1 Signaling Pathway (AID 357; active means well fitted curve in either direction with a large enough effect, not every such curve was filed as active;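 further: ME-180 reporter cells stimulated with EGF at its EC50 level; on the % scale 0 is the no-effect control and ±100 the full control effect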); conditions: ME-180 AP-1-bla reporter, EGF-induced, beta-lactamase ratio, 5 h; at 7.69 µM (top of the series) unless noted
Method in brief: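 A ratiometric CCF4 readout (405 nm excitation; 460 and 530 nm emission) quantified AP-1-driven beta-lactamase in ME-180 cells after 5 h with compound and EC50 EGF; AC50 values were derived for activators and inhibitors.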

[3] = molecular target: Cytochrome P450 1A2 (Homo sapiens) (UniProt P05177); test: p450-cyp1a2 (AID 410; calls by dose curve; further: potency means the concentration at half of the fitted maximal effect); conditions: recombinant CYP1A2, luciferin-ME demethylation, luminescence; series mostly up to 57 µM
Method in brief: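 Luminescent demethylation readout: Luciferin-ME (100uM, equal to Km) turned over by 20nM CYP1A2 for 60 min at room temperature after NADPH regeneration addition, following 10 min compound preincubation. Normalization used 57 uM furafylline as full inhibition.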

[4] = NFAT Signaling Pathway (AID 444; active means well fitted curve in either direction with a large enough effect, not every such curve was filed as active;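 further: carbachol stimulus at about its EC50 of 1 µM final; on the % scale 0 is the no-effect control and ±100 the full control effect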); conditions: Jurkat NFAT-bla M1, carbachol, beta-lactamase ratio, 5 h; at 7.69 µM (top of the series) unless noted
Method in brief: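 Jurkat cells carrying an NFAT-driven β-lactamase reporter and co-transfected muscarinic M1 receptor were treated with compound plus carbachol (1 uM final, an EC50 level) for 5 h at 37 °C. CCF4 loading followed for 1 h at RT; 460/530 nm ratio gave %activity.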

[5] = Stat Signaling Pathway (AID 446; active means well fitted curve in either direction with a large enough effect, not every such curve was filed as active;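 further: ME-180 cervical cancer cells given 40 pM IL-6 alongside compound; SIE-controlled beta-lactamase reporter measured as 460/530 nm FRET emission ratio; on the % scale 0 is the no-effect control and ±100 the full control effect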); conditions: ME-180 (cervical carcinoma) SIE beta-lactamase reporter, IL-6 stimulated, 5 h; at 7.69 µM (top of the series) unless noted
Method in brief: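 Normalization used AC90 stimulation (300 pM IL-6) and AC90 inhibition (125 nM pan-JAK inhibitor at 40 pM IL-6). The underlying signal is SIE-driven beta-lactamase in ME-180 cells after 5 h IL-6 exposure with compound.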

[6] = molecular target: Glucocorticoid receptor (Homo sapiens) (UniProt P04150); test: GR-GFP Redistribution (AID 450;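 active means compounds whose dose series gives a full or clear partial fitted curve of increased nuclear translocation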; further: potency means the concentration at half of the fitted maximal effect); conditions: U2OS GR-GFP nuclear translocation, laser cytometry, 2 h
[7] = molecular target: Glucocorticoid receptor (Homo sapiens) (UniProt P04150); test: GR-EFC Redistribution (AID 451; calls by dose curve; further: potency means the concentration at half of the fitted maximal effect); conditions: CHO-K1 GR-EFC translocation, beta-gal luminescence, 2 h
Method in brief: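 CHO-K1 cells stably expressing nuclear-localized β-gal enzyme acceptor and GR fused C-terminally to the enzyme donor fragment; ligand-driven nuclear translocation restores β-gal by complementation. Compounds titrated up to 46 uM final, 2 h at 37 °C; luminescence read.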

[8] = molecular target: Mitogen-activated protein kinase 10 (Mus musculus) (UniProt Q61831); test: JNK3 AlphaScreen Assay (AID 530; active means well fitted curve in either direction with a large enough effect, not every such curve was filed as active;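 further: kinase came from lysate of stimulated human HepG2 cells; signal reports phosphorylation of biotinylated GST-cJun 1-79 at Ser73 with 10 µM ATP; on the % scale 0 is the no-effect control and ±100 the full control effect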); conditions: JNK3 lysate, c-Jun phosphorylation; series mostly up to 57.1 µM
Method in brief: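 Phosphorylation of biotinylated GST-cJun(1-79) at Ser73 is measured by AlphaScreen proximity luminescence. Enzyme is JNK3 in HepG2 lysates activated with interleukin-1beta and tumor necrosis factor alpha; ATP is 10 uM final.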

[9] = molecular target: 3',5'-cyclic-AMP phosphodiesterase 4B (Homo sapiens) (UniProt Q07343); test: qHTS Assay for Inhibitors of PDE-IV (AID 607; active means well fitted activation curve with a large enough effect in the main read-out, with a control signal flat, not every such curve was filed as active; further: potency means the concentration at half of the fitted maximal effect); conditions: HEK293 ACTOne CNG channel cells, membrane potential fluorescence; series mostly up to 22.9 µM
Method in brief: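 HEK293 ACTOne cells with CNG channel (1000/well), endogenous PDE4; membrane potential dye, compounds up to 22.9 uM final. Fluorescence Ex 535/Em 590; RO 20-1724 (100 uM final) as reference.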

[10] = molecular target: Cytochrome P450 3A4 (Homo sapiens) (UniProt P08684); test: qHTS Assay for Inhibitors and Substrates of Cytochrome P450 3A4 (AID 884); conditions: recombinant CYP3A4, Luciferin-PPXE luminescence; series mostly up to 57.1 µM; further: potency means the concentration at half of the fitted maximal effect; nearly all actives have a fitted effect of over 50% in size
Method in brief: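 Luminescent readout of luciferin produced by CYP3A4 (20 nM) dealkylation of Luciferin-PPXE, 25 uM (its KM). NADPH-driven reaction ran 60 min at RT after 10 min compound preincubation; data scaled to 57 uM ketoconazole as 100% inhibition.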

[11] = molecular target: Cytochrome P450 3A4 (Homo sapiens) (UniProt P08684); test: qHTS Assay for Activators of Cytochrome P450 3A4 (AID 885); conditions: recombinant CYP3A4, Luciferin-PPXE luminescence, 60 min; series mostly up to 57.1 µM; further: nearly all actives have a fitted effect of over 65% in size
Method in brief: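 Human CYP3A4 dealkylates Luciferin-PPXE to luciferin, which luciferase detection converts to light. Substrate was at its KM (25uM), buffer 200mM KPO4, reaction 60 min at RT.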

[12] = molecular target: Dual specificity protein kinase CLK4 (Homo sapiens) (UniProt Q9HAZ1); test: qHTS Assay for Inhibitors of CDC-like Kinase 4 (Kinase-Glo Assay) (AID 1770); conditions: recombinant Clk4, Kinase-Glo ATP depletion luminescence; series mostly up to 66.7 µM; further: nearly all actives have a fitted effect of over 65% in size; further: potency means the concentration at half of the fitted maximal effect
Method in brief: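 Substrate mix (RS peptide 100 uM, ATP 1 uM) dispensed, compound pinned in, then Clk4 added to 25 nM final. Incubated 4.5 h at RT; Kinase-Glo reagent added, luminescence read after 5 min.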

[13] = molecular target: Dual specificity protein kinase CLK4 (Homo sapiens) (UniProt Q9HAZ1); test: qHTS Assay for Inhibitors of CDC-like Kinase 4 (ADP-Glo Assay) (AID 1771); conditions: recombinant CLK4, ADP-Glo luminescence; series mostly up to 80 µM; further: nearly all actives have a fitted effect of over 70% in size; further: potency means the concentration at half of the fitted maximal effect
Method in brief: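 ADP production was read by ADP-Glo luminescence after residual ATP depletion, following 1 h room-temperature reaction of 25 nM Clk4, 1 uM ATP and 100 uM RS peptide with MgCl2, EGTA, DTT and Triton X-100.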

[14] = molecular target: Dual specificity protein kinase CLK4 (Homo sapiens) (UniProt Q9HAZ1); test: qHTS Assay for Inhibitors of CDC-like Kinase 4 (ADP-FP Assay) (AID 1795); conditions: Transcreener ADP fluorescence polarization; series mostly up to 50 µM; further: nearly all actives have a fitted effect of over 60% in size; further: potency means the concentration at half of the fitted maximal effect
Method in brief: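 Clk4 6.25 nM; RS peptide 100 uM; ATP 1 uM; 25 mM Tris pH 7.5, 10 mM MgCl2; 1 h reaction. ADP detected via antibody/orange tracer FP displacement; TG003 positive control.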

[15] = molecular target: Ubiquitin carboxyl-terminal hydrolase 1 (Homo sapiens) (UniProt O94782); test: Inhibitors of USP1/UAF1: Pilot qHTS (AID 504865); conditions: purified USP1/UAF1, Ub-rhodamine cleavage fluorescence; series mostly up to 54.9 µM; further: nearly all actives have a fitted effect of over 35% in size; further: potency means the concentration at half of the fitted maximal effect
Method in brief: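 In 50mM HEPES pH 7.8 containing 0.5mM EDTA, 1mM TCEP, 0.1 mg/ml BSA and 0.01% Tween-20, 1nM USP1/UAF1 is exposed to compound for 15 min, then Ub-Rho (150nM final) is added and fluorescence is read over time.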

[16] = Primary qHTS for small molecule stabilizers of the endoplasmic reticulum resident proteome: Secreted ER Calcium Modulated Protein (SERCaMP) assay (AID 1508630); conditions: SH-SY5Y GLuc-SERCaMP (Gaussia luciferase released on ER calcium loss) secretion, thapsigargin, luminescence; series mostly up to 38.4 µM; further: on the % scale 0 is the no-effect control and ±100 the full control effect
Method in brief: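 The SH-SY5Y reporter protocol was run at 3 concentrations up to 38.3 uM (primary) or 11 concentrations (follow-up): 16 h compound, 100 nM thapsigargin for 4 h, then extracellular luciferase luminescence.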

Chain of Dual specificity protein kinase CLK4 (Homo sapiens) (Q9HAZ1 whole entry, looked up): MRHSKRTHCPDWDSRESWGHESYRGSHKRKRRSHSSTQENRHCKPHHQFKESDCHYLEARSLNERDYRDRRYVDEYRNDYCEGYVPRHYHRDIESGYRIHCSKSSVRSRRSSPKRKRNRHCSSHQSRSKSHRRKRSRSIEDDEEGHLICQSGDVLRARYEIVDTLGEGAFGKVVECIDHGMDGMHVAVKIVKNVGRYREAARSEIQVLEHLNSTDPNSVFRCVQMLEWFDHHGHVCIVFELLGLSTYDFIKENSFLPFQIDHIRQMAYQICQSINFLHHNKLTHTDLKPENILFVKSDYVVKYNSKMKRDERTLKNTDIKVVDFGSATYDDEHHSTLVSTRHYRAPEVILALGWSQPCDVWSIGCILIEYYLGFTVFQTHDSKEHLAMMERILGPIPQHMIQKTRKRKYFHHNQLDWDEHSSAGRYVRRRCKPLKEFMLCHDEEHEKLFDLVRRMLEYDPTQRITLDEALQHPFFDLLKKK
Chain of Glucocorticoid receptor (Homo sapiens) (P04150 whole entry, looked up, the tested form may be a part): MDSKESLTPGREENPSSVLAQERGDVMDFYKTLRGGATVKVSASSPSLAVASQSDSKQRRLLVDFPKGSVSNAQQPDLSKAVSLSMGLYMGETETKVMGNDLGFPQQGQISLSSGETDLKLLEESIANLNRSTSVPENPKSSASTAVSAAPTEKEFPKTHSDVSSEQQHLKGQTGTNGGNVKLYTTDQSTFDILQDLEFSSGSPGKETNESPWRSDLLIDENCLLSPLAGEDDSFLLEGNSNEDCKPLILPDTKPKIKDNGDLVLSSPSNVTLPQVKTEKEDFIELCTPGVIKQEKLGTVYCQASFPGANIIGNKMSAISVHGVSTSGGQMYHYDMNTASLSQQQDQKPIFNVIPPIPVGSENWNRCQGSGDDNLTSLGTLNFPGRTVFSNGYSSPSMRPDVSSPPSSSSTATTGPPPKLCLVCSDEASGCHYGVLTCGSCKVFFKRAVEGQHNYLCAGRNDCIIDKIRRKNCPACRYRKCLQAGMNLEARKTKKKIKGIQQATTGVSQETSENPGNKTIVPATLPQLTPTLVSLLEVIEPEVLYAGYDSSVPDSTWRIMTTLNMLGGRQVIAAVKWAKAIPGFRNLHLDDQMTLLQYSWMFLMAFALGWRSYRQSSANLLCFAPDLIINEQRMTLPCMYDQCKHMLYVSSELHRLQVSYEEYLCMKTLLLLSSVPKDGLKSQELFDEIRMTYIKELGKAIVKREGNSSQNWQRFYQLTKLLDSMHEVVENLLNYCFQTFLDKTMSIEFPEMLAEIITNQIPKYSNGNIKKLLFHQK
Chain of Lysosomal acid glucosylceramidase (Homo sapiens) (P04062 whole entry, looked up): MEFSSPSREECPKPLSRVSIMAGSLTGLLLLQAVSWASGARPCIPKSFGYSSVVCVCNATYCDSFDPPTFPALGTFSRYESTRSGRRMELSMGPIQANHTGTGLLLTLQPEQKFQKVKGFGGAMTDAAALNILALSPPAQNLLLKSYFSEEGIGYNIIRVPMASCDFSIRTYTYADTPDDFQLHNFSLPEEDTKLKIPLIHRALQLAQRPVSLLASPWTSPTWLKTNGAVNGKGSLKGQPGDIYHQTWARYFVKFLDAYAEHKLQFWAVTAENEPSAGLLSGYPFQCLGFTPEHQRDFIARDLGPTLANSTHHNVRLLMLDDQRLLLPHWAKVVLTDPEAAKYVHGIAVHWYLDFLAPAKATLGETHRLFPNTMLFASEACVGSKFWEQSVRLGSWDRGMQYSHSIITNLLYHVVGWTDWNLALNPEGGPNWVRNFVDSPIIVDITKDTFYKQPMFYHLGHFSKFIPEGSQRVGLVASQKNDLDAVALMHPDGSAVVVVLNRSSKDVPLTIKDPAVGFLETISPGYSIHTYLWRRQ
Chain of Ubiquitin carboxyl-terminal hydrolase 1 (Homo sapiens) (O94782 whole entry, looked up): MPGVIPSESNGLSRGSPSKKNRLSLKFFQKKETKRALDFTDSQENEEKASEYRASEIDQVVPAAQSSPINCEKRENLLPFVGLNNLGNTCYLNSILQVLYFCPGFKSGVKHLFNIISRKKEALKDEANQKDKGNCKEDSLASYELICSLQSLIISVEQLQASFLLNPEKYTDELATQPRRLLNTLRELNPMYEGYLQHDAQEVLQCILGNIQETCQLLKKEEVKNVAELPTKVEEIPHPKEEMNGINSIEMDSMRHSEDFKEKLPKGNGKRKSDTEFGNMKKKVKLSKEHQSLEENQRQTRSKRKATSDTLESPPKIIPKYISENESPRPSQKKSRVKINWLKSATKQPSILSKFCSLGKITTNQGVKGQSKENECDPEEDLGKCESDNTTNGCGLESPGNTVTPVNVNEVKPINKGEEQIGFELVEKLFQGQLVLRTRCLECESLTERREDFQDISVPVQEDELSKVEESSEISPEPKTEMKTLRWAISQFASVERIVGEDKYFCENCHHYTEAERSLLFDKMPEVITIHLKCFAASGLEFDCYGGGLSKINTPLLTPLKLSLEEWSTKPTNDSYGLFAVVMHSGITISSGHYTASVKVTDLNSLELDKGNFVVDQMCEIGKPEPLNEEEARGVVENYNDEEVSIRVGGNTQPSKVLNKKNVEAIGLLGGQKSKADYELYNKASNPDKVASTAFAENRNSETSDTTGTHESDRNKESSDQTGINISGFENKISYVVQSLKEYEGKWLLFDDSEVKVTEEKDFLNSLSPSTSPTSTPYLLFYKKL
Chain of Cytochrome P450 3A4 (Homo sapiens) (P08684 whole entry, looked up): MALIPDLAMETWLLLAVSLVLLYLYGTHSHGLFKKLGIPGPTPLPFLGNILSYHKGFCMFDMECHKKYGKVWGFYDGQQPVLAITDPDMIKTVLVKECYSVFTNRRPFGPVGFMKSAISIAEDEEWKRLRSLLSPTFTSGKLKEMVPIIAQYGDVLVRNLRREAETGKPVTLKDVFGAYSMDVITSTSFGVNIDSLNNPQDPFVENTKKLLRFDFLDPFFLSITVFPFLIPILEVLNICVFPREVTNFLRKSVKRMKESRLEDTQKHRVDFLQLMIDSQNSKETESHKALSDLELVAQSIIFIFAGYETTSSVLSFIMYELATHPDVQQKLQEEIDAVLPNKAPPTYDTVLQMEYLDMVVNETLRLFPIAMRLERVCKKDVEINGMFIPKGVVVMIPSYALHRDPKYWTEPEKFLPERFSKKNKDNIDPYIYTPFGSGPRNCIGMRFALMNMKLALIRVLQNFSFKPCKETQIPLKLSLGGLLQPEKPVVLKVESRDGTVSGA
Chain of Cytochrome P450 1A2 (Homo sapiens) (P05177 whole entry, looked up): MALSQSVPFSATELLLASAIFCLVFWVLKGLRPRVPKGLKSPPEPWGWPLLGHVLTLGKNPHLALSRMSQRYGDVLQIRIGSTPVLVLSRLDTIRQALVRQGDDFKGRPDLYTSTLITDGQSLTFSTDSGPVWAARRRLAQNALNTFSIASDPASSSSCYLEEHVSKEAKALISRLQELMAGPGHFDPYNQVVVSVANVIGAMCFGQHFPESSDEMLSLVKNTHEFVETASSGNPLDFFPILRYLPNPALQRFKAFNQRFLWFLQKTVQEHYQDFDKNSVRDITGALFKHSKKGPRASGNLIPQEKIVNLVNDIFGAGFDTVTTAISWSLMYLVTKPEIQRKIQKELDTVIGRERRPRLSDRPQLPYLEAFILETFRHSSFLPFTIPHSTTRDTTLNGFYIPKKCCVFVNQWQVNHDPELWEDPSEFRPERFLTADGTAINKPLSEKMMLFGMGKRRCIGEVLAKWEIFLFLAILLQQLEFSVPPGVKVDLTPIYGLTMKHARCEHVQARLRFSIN
Chain of 3',5'-cyclic-AMP phosphodiesterase 4B (Homo sapiens) (Q07343 whole entry, looked up): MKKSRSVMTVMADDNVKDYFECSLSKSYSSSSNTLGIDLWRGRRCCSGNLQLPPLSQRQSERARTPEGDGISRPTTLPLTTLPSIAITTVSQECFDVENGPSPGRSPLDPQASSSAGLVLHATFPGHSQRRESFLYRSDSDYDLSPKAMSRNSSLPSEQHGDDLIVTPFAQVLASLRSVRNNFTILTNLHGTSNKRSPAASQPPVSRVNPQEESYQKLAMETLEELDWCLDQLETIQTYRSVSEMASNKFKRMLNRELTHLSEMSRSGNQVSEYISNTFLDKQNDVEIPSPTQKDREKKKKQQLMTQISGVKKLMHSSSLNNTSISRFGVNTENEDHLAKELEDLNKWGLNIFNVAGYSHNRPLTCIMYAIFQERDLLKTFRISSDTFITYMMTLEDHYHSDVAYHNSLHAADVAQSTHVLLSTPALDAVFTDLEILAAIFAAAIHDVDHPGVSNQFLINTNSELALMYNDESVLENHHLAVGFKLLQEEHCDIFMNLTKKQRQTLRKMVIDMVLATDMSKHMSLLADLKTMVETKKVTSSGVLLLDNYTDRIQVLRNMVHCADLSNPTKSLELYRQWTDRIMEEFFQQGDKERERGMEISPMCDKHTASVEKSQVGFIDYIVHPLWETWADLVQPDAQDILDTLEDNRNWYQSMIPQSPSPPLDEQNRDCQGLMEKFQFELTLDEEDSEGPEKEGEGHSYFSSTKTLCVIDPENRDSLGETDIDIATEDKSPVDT

Structure (SMILES)	Potency [1] [µM]	activity change, negative = inhibition [2] [%]	Potency [3]	activity change, negative = inhibition [4] [%]	activity, negative = inhibition [5] [%]	Potency [6] [µM]	Potency [7] [µM]	Potency [8]	Potency [9]	Potency [10]	Potency [11]	Potency [12]	Potency [13]	Potency [14]	Potency [15]	outcome [16]
Cc1cccc(CNc2ncncc2-c2ccc(C(=O)N(C)C)cc2)c1	> 11.4	-19	15.8 µM (active)	11.4	1.97	> 46	> 46	inactive	inactive	0.631 µM (active)	inactive	inactive	inactive	inactive	inactive	inactive
N#Cc1cccc(-c2nccc(-n3ccnc3)n2)c1	> 11.4	10.7	0.2 µM (active)	10.9	4.18	> 46	> 46	inactive	inactive	2.51 µM (active)	inactive	8.91 µM (active)	10 µM (active)	12.6 µM (active)	inactive	inactive
O=c1c(-c2cccc(Cl)c2)nc2cncnc2n1Cc1ccccc1	> 11.4	-3.36	1 µM (active)	-0.741	-3.65	> 9.22	> 46	inactive				inactive	inactive	inactive	inactive	inactive
Cn1c(=O)c(-c2ccc(F)c(F)c2)nc2cncnc21	> 11.4	10	0.158 µM (active)	-5.02	-7.37	> 9.22	> 46	inactive	inactive		inactive	inactive	inactive	inactive	inactive	inactive
COc1ccc(-n2c(=O)c(-c3cccc(F)c3)nc3cncnc32)cc1	> 11.4	-4.56	3.98 µM (active)	7.82	-17.1	> 9.22	> 46	inactive	inactive		inactive	inactive	inactive	inactive	inactive	inactive
COc1ccc(Oc2ncc3ncc(=O)n(C4CC4)c3n2)cc1	> 11.4	-1.59	5.01 µM (active)	5.04	-19.9	> 9.22	> 46	inactive	inactive		inactive	inactive	inactive	inactive	inactive	inactive
COc1ccc(-n2c(=O)c(-c3cc(F)cc(F)c3)nc3cncnc32)cc1	> 11.4	-5	12.6 µM (active)	-16	6.92	> 9.22	> 46	inactive	inactive		inactive	inactive	inactive	inactive	inactive	inactive
COc1cccc(Cn2c(=O)c(-c3cccs3)nc3cncnc32)c1	> 11.4	-13.8	5.01 µM (active)	-4.4	0.799	> 9.22	> 46	inactive		5.01 µM (active)	inactive	inactive	inactive	inactive	inactive	inactive
CNc1ccnc(-c2ccccc2C)n1	> 11.4	0.123	5.01 µM (active)	13	6.43	> 46	> 46	inactive	inactive		inactive	inactive	inactive	inactive	inactive	inactive
Cc1cnc(CNc2ccnc(-c3ccoc3)n2)cn1	> 11.4	16.3	12.6 µM (active)	-4.07	7.07	> 46	> 46	inactive	inactive		inactive	inactive	inactive	inactive	inactive	inactive
COc1ccc(-n2c(=O)c(-c3ccccc3)nc3cnc(N4CCOCC4)nc32)cc1	> 11.4	5.32	15.8 µM (active)	6.27	6.26	> 9.22	> 46	inactive	inactive			inactive	inactive	inactive	inactive	inactive
COc1ncc2nc(CCc3ccccc3)c(=O)n(CCc3ccccc3)c2n1	> 11.4	-0.194	3.98 µM (active)	-0.888	-1.74	> 9.22	> 46	inactive		3.16 µM (active)	inactive	inactive	inactive	inactive	inactive	inactive
CN(C)C(=O)c1ccc(-c2cncnc2Nc2ccccc2)cc1	> 11.4	-7.47	31.6 µM (active)	1.8	-6.42	> 46	> 46	inactive	inactive		inactive	inactive	inactive	inactive	inactive	inactive
COc1cccc(Cn2c(=O)c(-c3cn(C)c4ccccc34)nc3cncnc32)c1	> 11.4	2.97	1 µM (active)	-0.984	-0.403	> 9.22	> 46	inactive	inactive		inactive	inactive	inactive	inactive	inactive	inactive
COc1ccccc1CCn1c(=O)c(CCc2ccccc2)nc2cncnc21	> 11.4	-16	7.94 µM (active)	-21.1	-8.11	> 9.22	> 46	inactive		3.16 µM (active)	inactive	inactive	inactive	inactive	inactive	inactive
CS(=O)(=O)Nc1cccc(-c2cncnc2NCc2ccccc2)c1	> 11.4	-1.31	25.1 µM (active)	3.36	-2.08	> 46	> 46	inactive		0.631 µM (active)	inactive	inactive	inactive	inactive	inactive	inactive
COCCn1c(=O)c(-c2cc(F)cc(F)c2)nc2cncnc21	> 11.4	-5.19	2 µM (active)	1.95	-7.77	> 9.22	> 46	inactive	inactive		inactive	inactive	inactive	inactive	inactive	inactive
COc1ccccc1CCn1c(=O)c(-c2cccc(Cl)c2)nc2cncnc21	> 11.4	-3.94	0.316 µM (active)	-27.9	-13	> 9.22	> 46	inactive		6.31 µM (active)	inactive	inactive	inactive	inactive	inactive	inactive
O=c1cnc2cnc(Nc3ccccc3)nc2n1CCc1ccccc1	> 11.4	-13.5	3.16 µM (active)	9.72	-12.1	> 9.22	> 46	inactive	2.51 µM (active)			0.199 µM (active)	0.316 µM (active)	0.0891 µM (active)	inactive	inactive
Cc1ccccc1-c1ccc2ncnc(NCc3cccs3)c2c1	> 11.4	-9.99	2.51 µM (active)	-15.8	-13.1	> 46	> 46	inactive		3.98 µM (active)	inactive	3.98 µM (active)	3.55 µM (active)	3.55 µM (active)	14.1 µM (active)	inactive
CCNc1ncc2nc(-c3ccc(OC)cc3)c(=O)n(CCC#N)c2n1	> 11.4	-5.2	10 µM (active)	-15.6	-7.35	> 9.22	> 46	inactive	inactive		inactive	inactive	inactive	inactive	inactive	inactive
c1nc(NCCN2CCOCC2)c2cc(-c3ccoc3)ccc2n1	> 11.4	-17.7	12.6 µM (active)	-0.57	-6.63	> 46	> 46	inactive	inactive		inactive	0.708 µM (active)	0.891 µM (active)	0.355 µM (active)	inactive	inactive
O=c1c(-c2cccc(F)c2)nc2cncnc2n1Cc1ccccc1Cl	> 11.4	-4.26	3.98 µM (active)	-7.87	4.32	> 9.22	> 46	inactive			inactive	inactive	inactive	inactive	inactive	inactive
CN1CCN(c2ncncc2-c2cccnc2)CC1	> 11.4	2.82	25.1 µM (active)	-6.42	-20.2	> 46	> 46	inactive	inactive		inactive	inactive	inactive	inactive	inactive	inactive
